Results reported in PubChem BioAssay (EPA / NIEHS).
Active and inactive are the calls of the source. How the source made its calls: active means hit-call score of the fitted dose curve at least 0.9, where 1 is the maximum; inactive means score below 0.9.

Columns and labels:
Conditions in all cases: actives raise or lower the signal
[1] = CEETOX_H295R_11DCORT_noMTC: CeeTox H295R High-throughput Steroidogenesis Assay for 11-Deoxycortisol (11DCORT), maximum tolerated concentration (MTC) filtered results only (AID 2283911)
Protocol: (§1) CEETOX_H295R is a cell-based, multiplexed-readout assay that uses H295R, a human adrenal gland cell line, with measurements taken at 48 hours after chemical dosing in a 96-well plate.CEETOX_H295R_11DCORT_noMTC is one of 12 assay component(s) measured or calculated from the CEETOX_H295R assay (11 hormones and 1 viability assay). It is designed to make measurements of hormone induction, a form of inducible reporter, as detected with absorbance signals by HPLC-MS-MS technology. The concentrations for these components have not been pre-filtered for the maximum tolerated concentration (MTC) based on the MTT assay (_noMTC).Data from the assay component CEETOX_H295R_11DCORT_noMTC was analyzed into 1 assay endpoint. This assay endpoint, CEETOX_H295R_11DCORT_noMTC, was analyzed with bidirectional fitting relative to DMSO as the negative control and baseline of activity. […]
(§2) Cell culture and media preparation procedures were conducted in accordance with OECD Test No. 456 guidelines, with minor modifications. […] For steroid quantification, media samples were shipped to OpAns, LLC (Durham, NC) on dry ice, and samples were thawed to room temperature prior to liquid-liquid extraction. […] Steroid hormones were separated by HPLC, eluted using a reverse phase C18 gradient with electrospray positive ionization, followed by quantification by tandem mass spectrometry (MS/MS). […]

[2] = CEETOX_H295R_OHPREG_noMTC: CeeTox H295R High-throughput Steroidogenesis Assay for OH-Pregnenolone (OHPREG), maximum tolerated concentration (MTC) filtered results only (AID 2283912)
Method in brief: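 Steroidogenesis in H295R cells (OECD 456, modified): after 48 h forskolin priming and 48 h chemical treatment, secreted 17alpha-hydroxypregnenolone is measured by HPLC-MS/MS. Activity is fitted in both directions against DMSO; concentrations are not filtered by MTT-based MTC.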

[3] = CEETOX_H295R_OHPROG_noMTC: CeeTox H295R High-throughput Steroidogenesis Assay for OH-Progesterone (OHPROG), maximum tolerated concentration (MTC) filtered results only (AID 2283914)
Method in brief: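 Forskolin 10 uM, 48 h prestim → test cmpd in DMSO (0.1% final), 48 h → medium MTBE extraction → LC-MS/MS quant of 17alpha-OH-progesterone. Bidirectional fit vs DMSO; no MTT-based MTC filtering.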

[4] = CEETOX_H295R_ANDR_noMTC: CeeTox H295R High-throughput Steroidogenesis Assay for Androstenedione (ANDR), maximum tolerated concentration (MTC) filtered results only (AID 2283915)
Method in brief: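 H295R cells, passage 10 or below, prestimulated 48 h with 10 uM forskolin, then exposed 48 h to chemical in 0.1% DMSO. Medium androstenedione extracted with MTBE, quantified by HPLC-MS/MS; concentrations not MTC-filtered; bidirectional fit versus DMSO.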

[5] = CEETOX_H295R_CORTISOL_noMTC: CeeTox H295R High-throughput Steroidogenesis Assay for Cortisol, maximum tolerated concentration (MTC) filtered results only (AID 2283916)
Method in brief: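 Cortisol secretion measured by LC-MS/MS after 48 h chemical treatment (final 0.1% DMSO) of forskolin-primed (10 uM, 48 h) H295R cells; gain or loss fitted relative to DMSO, without maximum-tolerated-concentration filtering.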

[6] = CEETOX_H295R_CORTIC_noMTC: CeeTox H295R High-throughput Steroidogenesis Assay for Corticosterone (CORTIC), maximum tolerated concentration (MTC) filtered results only (AID 2283917)
Method in brief: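 Following OECD 456 with minor changes, H295R cultures received 10 uM forskolin for 48 h, then test chemical at 0.1% DMSO for 48 h. Media steroids were extracted and measured by LC-MS/MS.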

[7] = CEETOX_H295R_DOC_noMTC: CeeTox H295R High-throughput Steroidogenesis Assay for DOC, maximum tolerated concentration (MTC) filtered results only (AID 2283918)
Method in brief: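 11-Deoxycorticosterone secreted by human adrenal H295R cells quantified by HPLC-MS/MS after 48 h chemical exposure (0.1% DMSO), following 48 h 10 uM forskolin prestimulation. Concentrations not filtered by MTT-derived MTC; bidirectional fitting.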

[8] = CEETOX_H295R_ESTRADIOL_noMTC: CeeTox H295R High-throughput Steroidogenesis Assay for Estradiol, maximum tolerated concentration (MTC) filtered results only (AID 2283919)
Method in brief: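 H295R human adrenal cells pre-stimulated 48 h with 10 uM forskolin, then exposed 48 h to chemical (0.1% DMSO final). Estradiol in medium measured by HPLC-MS/MS after MTBE extraction and dansyl derivatization; bidirectional fit versus DMSO, concentrations not MTT-filtered.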

[9] = CEETOX_H295R_PROG_noMTC: CeeTox H295R High-throughput Steroidogenesis Assay for Progesterone (PROG), maximum tolerated concentration (MTC) filtered results only (AID 2283920)
Method in brief: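 H295R cells; forskolin 10 uM x 48 h prestim; test cpd 48 h, 0.1% DMSO final; media progesterone via LC-MS/MS; bidirectional fit vs DMSO; no MTT-based MTC filter applied.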

[10] = CEETOX_H295R_ESTRONE_noMTC: CeeTox H295R High-throughput Steroidogenesis Assay for Estrone, maximum tolerated concentration (MTC) filtered results only (AID 2283921)
Protocol: as §1, with “plate.CEETOX_H295R_ESTRONE_noMTC” for “plate.CEETOX_H295R_11DCORT_noMTC”, “CEETOX_H295R_ESTRONE_noMTC” for “CEETOX_H295R_11DCORT_noMTC”, “CEETOX_H295R_ESTRONE_noMTC,” for “CEETOX_H295R_11DCORT_noMTC,”
as §2

Measured: AC50

Cc1cc(CCN2CCN(c3nsc4ccccc34)CC2)cc2c1NC(=O)CC2(C)C
inactive: [2] | [4]
active: [1] 11.2 µM | [3] 0.756 µM | [5] 10 µM | [6] 2.65 µM | [7] 7.31 µM | [8] 3.98 µM | [9] 0.584 µM | [10] 4.93 µM

c1ccc2c(c1)Cc1ccccc1-2
inactive: [1] | [2] | [3] | [5] | [6] | [7] | [8] | [9] | [10]
